Data on 27 compounds can be found in PubChem BioAssay (NCATS).

Records with an inconclusive call do not appear. Activity calls are given as the source filed them. Calls follow the shape of the dose curve; as a rule, active = well fitted cell-killing curve with a large enough effect; inconclusive = small, poorly fitted or top-dose-only effect, or effect the other way; inactive = no such curve, though single readings can be large or run the other way.
Potency is read from the fitted curve at half-maximal effect.

A short description of this test: Quantitative High-Throughput drug screen in 47 multiple myeloma cell lines against the NCATS MIPE library collection: KMS27_JCRB cell viability assay (AID 1918970). Also: nearly all actives have a fitted effect of over 30% in size. The note with it: KMS27 myeloma cells, CellTiter-Glo ATP viability, 48 h; series mostly up to 45.8 µM; viability (% of DMSO): at the top concentration. The source says:
PI: Beverly A. Mock Ph.D.
Laboratory of Cancer Biology and Genetics,
Center for Cancer Research, National Cancer Institute,
National Institute of Health, Bethesda, Maryland
Drug resistance and disease progression are common in multiple myeloma (MM) patients, underscoring the need for new therapeutic combinations. […] We hypothesized that effective combinations would reduce MYC expression and enhance p16 activity. […] These preclinical data identify potentially useful drug combinations for evaluation in drug-resistant MM and reveal potential mechanisms of combined drug sensitivity.
Described herein is the primary MIPE qHTS used to cherrypick compounds. Validated compounds were then further tested for potential synergistic activiy.
[1] Peat TJ, Gaikwad SM, Dubois W, Gyabaah-Kessie N, Zhang S, Gorjifard S, Phyo Z, Andres M, Hughitt VK, Simpson RM, Miller MA, Girvin AT, Taylor A, Williams D, D'Antonio N, Zhang Y, Rajagopalan A, Flietner E, Wilson K, Zhang X, Shinn P, Klumpp-Thomas C, McKnight C, Itkin Z, Chen L, Kazandijian D, Zhang J, Michalowski AM, Simmons JK, Keats J, Thomas CJ, Mock BA. Drug combinations identified by high-throughput screening promote cell cycle transition and upregulate Smad pathways in myeloma. […] Epub 2023 Jun 24. PMID: 37356470; PMCID: PMC10408729.
SEQUENCE No. (e.g., 1, 2, 3, etc.); […] (e.g., Cells, Incubation, Reagent, etc.); VALUE and DESCRIPTION.
1; Cells; 5 uL; white, solid bottom 1536-well Greiner assay plate.
2; Compounds; 23 nL; Kalypsis pin tool (Wako USA) equipped with a 1536-well pin head to transfer to the assay plates.
3; Incubation; 48 hours; 37C incubation.
4; Reagent;5uL; CellTiter Glo (Promega).
5; Detector; 425V; Luminescence; Viewlux PerkinElmer.
NOTES (numbers refer to Sequence numbers above)
1. The cell-based screening methods employed in this study were like those previously published. Briefly, the corresponding myeloma cell lines were screened in 1,536-well plates with 500 cells, 5-uL per well for inhibition of cell viability (assessed by measuring ATP levels with CellTiterGlo).
2. NCATS MIPE 4.0 library of approved and investigational drugs were added using the Kalypsis pin tool. Wells treated with DMSO only for 100% viability and media only wells for 0% viability were used as controls.
3. The assay plates were covered and incubated for 48 hours in a 37C, 5% CO2 incubator with controlled humidity.
4. After 48 hours, CellTilter-GloTM luminescent substrate mix (Promega) reagent was added to the assay plate and plates we incubated for 5 min at room temperature.
5. Signal was measured as median relative luminescence units on a ViewLux (PerkinElmer) multiplate reader.
[1] Heske CM, Davis MI, Baumgart JT, Wilson K, Gormally MV, Chen L, Zhang X, Ceribelli M, Duveau DY, Guha R, Ferrer M, Arnaldez FI, Ji J, Tran HL, Zhang Y, Mendoza A, Helman LJ, Thomas CJ. Matrix Screen Identifies Synergistic Combination of PARP Inhibitors and Nicotinamide Phosphoribosyltransferase (NAMPT) Inhibitors in Ewing Sarcoma. Clin Cancer Res. 2017 Dec 1;23(23):7301-7311. doi: 10.1158/1078-0432.CCR-17-1121. Epub 2017 Sep 12. PMID: 28899971; PMCID: PMC6636827.
For orientation: ATP-based viability assays read luminescence as a measure of living cells.
On to `C[C@@H]1O[C@@H](O[C@H]2C[C@@H](O)[C@]3(CO)[C@H]4[C@H](O)C[C@]5(C)[C@@H](C6=CC(=O)OC6)CC[C@]5(O)[C@@H]4CC[C@]3(O)C2)[C@H](O)[C@H](O)[C@H]1O`, for which the Potency was 0.0187 µM (active). Consider `CN(C)CCN(C)CCc1ccc(Cl)c(Cl)c1`, for which the “viability (% of DMSO)” value is 120% (inactive). In the case of `CC(O)(CS(=O)(=O)c1ccc(F)cc1)C(=O)Nc1ccc(C#N)c(C(F)(F)F)c1` (configuration not stated), the Potency is 2.35 µM (active). With `CN(C)[C@@H]1C(=O)C(C(N)=O)=C(O)[C@@]2(O)C(=O)C3=C(O)c4c(O)cccc4[C@@](C)(O)[C@H]3C[C@@H]12`, the “viability (% of DMSO)” value is 117% (inactive). For `N[C@@H](Cc1ccc(N(CCCl)CCCl)cc1)C(=O)O`, the Potency was 3.72 µM (active).

Consider `C[C@@H]1[C@@H](CC(C[C@H]2O[C@@H]3O[C@]4(C)CC[C@@H]5[C@H](C)CC[C@@H]([C@H]2C)[C@@]35OO4)C[S+](=O)([O-])c2ccc(COC(=O)N(C)C)cc2)O[C@@H]2O[C@]3(C)CC[C@H]4[C@H](C)CC[C@@H]1[C@@]24OO3` (some centres not stated), for which the Potency was 0.187 µM (active). Turning to `COc1ccc(C(CN(C)C)C2(O)CCCCC2)cc1` (configuration not stated), the “viability (% of DMSO)” value was 123% (inactive).

Consider `CC1=C2C[C@@H]3[C@@H](CC=C4C[C@@H](O)CC[C@@]43C)[C@@H]2CC[C@]12O[C@H]1C[C@H](C)CN[C@H]1[C@H]2C`, for which the “viability (% of DMSO)” value was 134% (inactive). Take `CNCC(O)c1ccc(O)cc1` (configuration not stated): the “viability (% of DMSO)” value is 99.9% (inactive).

In the case of `Cn1c(CCCC(=O)O)nc2cc(N(CCCl)CCCl)ccc21`, the “viability (% of DMSO)” value is 151% (inactive). Turning to `CNC(=O)c1ccc(N2C(=S)N(c3ccc(C#N)c(C(F)(F)F)c3)C(=O)C23CCC3)cc1F`, the “viability (% of DMSO)” value was 107% (inactive).

Turning to `COC[C@@H](NC(C)=O)C(=O)NCc1ccccc1`, the “viability (% of DMSO)” value is 88% (inactive). `C[C@@H]1[C@@H](C(=O)C[C@H]2O[C@@H]3O[C@]4(C)CC[C@@H]5[C@H](C)CC[C@@H]([C@H]2C)[C@@]35OO4)O[C@@H]2O[C@]3(C)CC[C@H]4[C@H](C)CC[C@@H]1[C@@]24OO3`: the Potency is 0.166 µM (active). In the case of `COc1ccc(C(=O)c2c(C)n(CCN3CCOCC3)c3ccccc23)cc1`, the “viability (% of DMSO)” value is 111% (inactive). For the compound `Cn1cc(C2=C(c3cn(C4CCN(Cc5ccccn5)CC4)c4ccccc34)C(=O)NC2=O)c2ccccc21`, the Potency was 18.7 µM (active). Regarding `Cc1cccc(C)c1NC(=O)CN1CCCC1=O`, the “viability (% of DMSO)” value was 94% (inactive). On the same count and under the same terms, the same measure for `O=C(O)C(=O)c1cn(Cc2ccccc2)c2ccc(-c3ccc(OC(F)(F)F)cc3)cc12`: 141% (inactive). Regarding `CNC(=O)N1N=C(c2ccc(N)cc2)c2cc3c(cc2CC1C)OCO3` (configuration not stated), the Potency is 3.32 µM (active). The same measure, in the same setting: as for `COC[C@H]1OC(=O)c2coc3c2[C@@]1(C)C1=C(C3=O)C2CCC(=O)[C@@]2(C)C[C@H]1OC(C)=O` (some centres not stated), the figure is 14.8 µM (active). With `CN(C)CCc1ccc(O)cc1`, the “viability (% of DMSO)” value is 117% (inactive). For `Cc1sc2c(c1C)C(c1ccc(Cl)cc1)=N[C@@H](CC(=O)OC(C)(C)C)c1nnc(C)n1-2`, the Potency was 0.0526 µM (active). As for `CCCC(C)(COC(N)=O)COC(=O)NC(C)C` (configuration not stated), the “viability (% of DMSO)” value is 97.8% (inactive). On to `C=C(C)[C@H]1Cc2c(ccc3c2O[C@@H]2COc4cc(OC)c(OC)cc4[C@@H]2C3=O)O1`, for which the Potency was 0.296 µM (active).

For the compound `COc1ccc2c(c1OC)CN1CCc3cc4c(cc3C1C2)OCO4` (configuration not stated), the Potency is 20.9 µM (active). `CN1CCN(C(=O)O[C@H]2c3nccnc3C(=O)N2c2ccc(Cl)cn2)CC1`: the “viability (% of DMSO)” value is 134% (inactive).

With `O=C1CC[C@@]2(O)[C@H]3Cc4ccc(O)c5c4[C@@]2(CCN3CC2CC2)[C@H]1O5`, the “viability (% of DMSO)” value is 134% (inactive). Still for that read-out and setting: as for `CC(C)CC(N(C)C)C1(c2ccc(Cl)cc2)CCC1` (configuration not stated), the figure is 110% (inactive).
